Laboratory results: PMC4336329 (PLoS ONE, 2015)
The campaign covered roughly 310,000 compounds. About 14,000 (4.5%) showed an effect of 50% or more. Effects have a minus sign here. Many of the other results were omitted from the sample, so strong results are more common in it than they were.

These compounds were tested against human ether-à-go-go-related gene (hERG) potassium channel (human, UniProt Q12809) (assay: primary screen, population patch clamp on CHO cells stably expressing hERG; higher = less effect of the substance).
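Further: peak tail current of the secondary pulse compared with the same well before compound.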

Sequence of human ether-à-go-go-related gene (hERG) potassium channel (Q12809 whole entry, looked up): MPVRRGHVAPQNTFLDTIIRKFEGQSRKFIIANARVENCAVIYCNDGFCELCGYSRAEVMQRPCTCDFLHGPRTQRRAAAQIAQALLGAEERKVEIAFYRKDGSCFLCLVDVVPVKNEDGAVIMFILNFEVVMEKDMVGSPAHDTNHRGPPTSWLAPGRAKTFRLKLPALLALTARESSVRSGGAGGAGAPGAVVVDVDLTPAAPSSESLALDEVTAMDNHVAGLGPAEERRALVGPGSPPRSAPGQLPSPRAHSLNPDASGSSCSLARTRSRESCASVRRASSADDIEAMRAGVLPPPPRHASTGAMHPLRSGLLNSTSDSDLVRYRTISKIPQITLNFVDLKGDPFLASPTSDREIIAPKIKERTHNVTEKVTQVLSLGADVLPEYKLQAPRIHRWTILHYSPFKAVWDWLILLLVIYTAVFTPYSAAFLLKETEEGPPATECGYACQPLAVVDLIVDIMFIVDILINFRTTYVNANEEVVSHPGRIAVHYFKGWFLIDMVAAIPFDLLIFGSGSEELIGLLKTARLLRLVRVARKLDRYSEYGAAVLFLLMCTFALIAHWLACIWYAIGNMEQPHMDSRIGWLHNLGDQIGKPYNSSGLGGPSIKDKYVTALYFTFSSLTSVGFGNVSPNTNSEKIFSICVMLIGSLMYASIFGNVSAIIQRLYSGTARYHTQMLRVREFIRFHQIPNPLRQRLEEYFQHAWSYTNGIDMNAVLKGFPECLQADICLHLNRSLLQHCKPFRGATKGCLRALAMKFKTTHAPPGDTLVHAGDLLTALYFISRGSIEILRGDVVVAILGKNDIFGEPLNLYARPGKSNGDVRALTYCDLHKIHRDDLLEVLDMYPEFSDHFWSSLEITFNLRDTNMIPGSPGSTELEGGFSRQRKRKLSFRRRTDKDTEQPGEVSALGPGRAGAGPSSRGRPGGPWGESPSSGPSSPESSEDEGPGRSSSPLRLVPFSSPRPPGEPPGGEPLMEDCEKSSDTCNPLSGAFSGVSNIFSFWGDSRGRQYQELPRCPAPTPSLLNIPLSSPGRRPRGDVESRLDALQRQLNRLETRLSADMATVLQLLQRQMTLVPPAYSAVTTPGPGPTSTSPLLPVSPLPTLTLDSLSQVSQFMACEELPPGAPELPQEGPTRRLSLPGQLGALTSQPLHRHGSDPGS

Structure (SMILES)	hERG current change (%, negative = inhibition) at 10uM [%]
COc1ccccc1NS(=O)(=O)c1cc(-c2cnc(C3CC3)o2)ccc1C	3.37
Cc1cccc(Cn2c(=O)c3c(nc4n3CCN4Cc3ccco3)n(C)c2=O)c1	-52.2
Cc1ccccc1C(=O)Nc1ccnn1C1CCN(CCCc2ccccc2)CC1	-78.4
Cc1ccc(Oc2nnc(-c3cccs3)c3ccccc23)cc1	-0.00742
COc1ccc2[nH]cc(CCNS(=O)(=O)c3ccccc3)c2c1	11.7
COC(=O)C[C@](O)(CCCC(C)(C)O)C(=O)O[C@@H]1C(OC)=C[C@]23CCCN2CCc2cc4c(cc2[C@H]13)OCO4	10.4
CCCCCn1c(N2CCN(Cc3ccccc3)CC2)nc2c1c(=O)[nH]c(=O)n2C	-74.8
Cc1cccc(CN2CCCC(C(=O)c3ccc4c(c3)OCO4)C2)n1 (stereo not shown)	-49.2
CC(=O)Nc1ccc(OCC(O)CN2CCN(c3ccc(F)cc3)CC2)cc1 (stereo not shown)	-23.4
O=C(COc1ccc(Br)cc1)N(Cc1cccs1)C1CCS(=O)(=O)C1 (stereo not shown)	-51.7
COc1cccc(CN2CCCCC2c2cccnc2)c1 (stereo not shown)	3.01
COc1ccc2ccccc2c1CNCCN1CCOCC1.Cl	14.4
Cc1ccc2oc(=O)c3cc(C(=O)NCCCN4CC(C)CC(C)C4)sc3c2c1 (stereo not shown)	-49.2
CCOc1ccc(NC(=O)CN(C)C(=O)Cn2cnc3c2c(=O)n(C)c(=O)n3C)cc1OCC	5.62
CC1(C)c2cc(O)ccc2OC1N1CCOCC1 (stereo not shown)	13.6
CCN(CC)CCNC(=O)c1c(C)oc2cc(Br)c(OC)cc12	-32.1
Cc1cc(C)n2c(Br)c(CSc3nc4ccccc4o3)nc2n1	-63.9
O=C(CCCN1C(=O)C2CC=CCC2C1=O)Nc1ccccc1F (stereo not shown)	1.61
CC(NC(=O)c1cc(S(=O)(=O)N2CCCC2)cn1C)c1ccccc1 (stereo not shown)	-0.137
O=C(O)/C=C/c1cnc2ccccc2n1	16.6
COc1ccc(-c2cc(C(=O)N3CCN(Cc4ccc5c(c4)OCO5)CC3)on2)cc1OC	2.8
CCn1c(SCC(=O)Nc2nonc2C)nnc1-c1ccoc1C	-1.18
